Compound activity as filed in PubChem.
In the library only some 11% were active in any assay of this set; here they are far more common.
Pf growth 96h – P. falciparum growth inhibition at 96 hour, primary screen for plastid delayed-death inhibitors | P. falciparum luciferase reporter growth, 96 h | Potency, µM (doses to about 28.7 µM), most hits filed as inhibitors | 320,000 compounds, 6.9% hits
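Readout is luminescence from an integrated firefly luciferase in P. falciparum. Red cells, 2% hematocrit and 0.05% parasitemia final, were cultured with compound through two parasite generations (96 hours) at 37 C, 5% CO2.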
Pf growth 48h – inhibits P. falciparum growth in the first generation, 48 h | P. falciparum luciferase growth in erythrocytes, 48 h | Potency, µM (highest dose often 28.7 µM), hits mostly inhibitors | 310,000 compounds, 5.9% hits
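First compound was added to culture medium, then infected red cells at 0.1% parasitemia and 2% hematocrit (final). After incubation at 37 C under 5% CO2, luciferase detection reagent was dispensed and light output recorded.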
HCV inh – blocks hepatitis C virus; Huh7.5.1 HCVcc-Cre infection, luciferase reporter, 44 h; Potency, µM (doses to about 41.8 µM), hits mostly inhibitors; 340,000 compounds, 3.4% hits; AID 651820
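A cell-based infection assay in which seeded cells (1,000 per well) receive test compound after 4 h, are inoculated with HCVcc-Cre at approximately 0.5 moi, and are incubated 44 h before luminescence detection.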
AmpC inh no detg – inhibitors of E. coli AmpC beta-lactamase without detergent; 330,000 compounds, 0.52% hits; AmpC nitrocefin hydrolysis, absorbance 480 nm, 0.0001% Triton; P00811; Potency, µM (titrated, usually from 57.1 µM), most hits filed as inhibitors; note: nearly all actives have a fitted effect of over 20% in size
Target sequence (P00811 whole entry, looked up): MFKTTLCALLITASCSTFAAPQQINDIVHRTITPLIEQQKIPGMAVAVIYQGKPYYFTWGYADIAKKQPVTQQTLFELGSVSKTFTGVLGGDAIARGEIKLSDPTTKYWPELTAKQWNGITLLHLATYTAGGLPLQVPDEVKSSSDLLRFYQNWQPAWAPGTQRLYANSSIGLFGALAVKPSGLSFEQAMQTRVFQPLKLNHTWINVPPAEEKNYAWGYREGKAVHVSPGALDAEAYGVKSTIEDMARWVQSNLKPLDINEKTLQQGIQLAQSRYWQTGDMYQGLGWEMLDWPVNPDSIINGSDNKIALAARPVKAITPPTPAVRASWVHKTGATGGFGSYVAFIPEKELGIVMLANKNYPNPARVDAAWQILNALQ
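20 mM phosphate pH 7.0 + 0.01% (detergent screen) or 0.0001% Triton X-100; 5.3 nM AmpC reagent; cpd preinc 15 min RT; nitrocefin (800 uM stock) to start; A480 q20 s × 4 min; Activity was normalised to no-enzyme and no-compound control wells.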
AMA1-RON2 inh – inhibitors of Plasmodium falciparum AMA1-RON2 interaction; AlphaScreen AMA1-biotinylated RON2 peptide binding; Potency, µM (highest dose often 58.2 µM), actives largely listed as inhibitors; 360,000 compounds, 0.2% hits; AID 720542; note: nearly all actives have a fitted effect of over 45% in size
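AMA1 (3D7) with his tag at 25 nM final met compounds first, then biotinylated RON2 peptide at 25 nM; detection used donor plus acceptor beads, 10 µg/mL apiece, read by AlphaScreen after 30 min at room temperature.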
AmpC inh detg – inhibitors of E. coli AmpC beta-lactamase with detergent; AmpC hydrolysis of nitrocefin, absorbance 480 nm, 0.01% Triton; Potency, µM (titrated, usually from 114 µM), actives largely listed as inhibitors; 370,000 compounds, 0.041% hits; note: nearly all actives have a fitted effect of over 25% in size
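AmpC (5.3 nM in the dispensed reagent) in 20 mM phosphate pH 7.0 with 0.01% (detergent screen) or 0.0001% Triton X-100 was preincubated with compounds for 15 min at room temperature. Nitrocefin was then added from an 800 uM solution, and hydrolysis was followed at 480 nm.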
A number is an active result; - = inactive; ? = inconclusive; . = no result given; ! = not active in a repeat; [ ] = dose if it differs, or a comment. Calls come from the whole dose curve; as a rule, active = well fitted curve in the direction sought with a large enough effect; inconclusive = small, poorly fitted or top-dose-only effect, or another doubt; inactive = no such curve, though single readings can be large; an effect the other way counts as inactive or inconclusive.

SMILES	Pf growth 96h	Pf growth 48h	HCV inh	AmpC inh no detg	AMA1-RON2 inh	AmpC inh detg
Cc1ccc(S(=O)(=O)N2CCN(C(=O)c3cc(=O)[nH]c4ccccc34)CC2)c(C)c1	?	?	14µM	-	-	-
O=C(Nc1ccc(N2CCCCCC2)cc1)c1cccc(S(=O)(=O)N2CCOCC2)c1	10µM	13µM	2.5µM	-	?	-
COc1ccc(-c2cc(=O)n(CCC#N)[nH]2)cc1	7.4µM	-	-	-	-	-
CC(C)=N/N=c1\scc(C)n1Cc1ccco1	-	-	-	-[11.4 µM]	-	-
Cc1nn(Cc2c(F)c(F)c(F)c(F)c2F)c(C)c1NC(=O)c1ccc(COc2ccc(Cl)cc2Cl)o1	?	-	7.1µM	-	-[11.6 µM]	-
CCN(CC)c1ccc(/C=N/NC(=O)c2cccc(S(=O)(=O)Nc3ccccc3OC)c2)cc1	-	?	11µM	-	-	-
Cc1ccc(-n2nc(CO)c(C(=O)NCc3cccnc3)n2)cc1C	.	.	.	.	.	-
CCCC(C)C(=O)Nc1ncc(S(=O)(=O)c2ccc([N+](=O)[O-])cc2)s1 (stereo not drawn)	?	1.65µM	?	-	-	-
Cn1cc(CN2CCCC(C(=O)Nc3cccc(-n4cccn4)c3)C2)cn1 (stereo not drawn)	?	-	-	-	-	?
COC(=O)CCC(=O)Oc1ccc(OC(=O)CCC(=O)OC)cc1	-	?	-[0.335 µM]	-	.	-
Cc1cc(/C=N\NC(=O)COc2cccc3cccnc23)c(C)n1-c1ccc(Br)cc1	2.3µM	5.9µM	?	-	-	-
O=C(O)c1ccc(NC(=O)c2cn(-c3ccccc3)nc2-c2ccc(F)cc2)cc1	-	-	-	-	-	?
CCc1c(C)nc2[nH]nc(-c3ccccc3C)n2c1=O	.	-	-	0.28µM	-	-
CC12CCC(=O)N1C(C(=O)Nc1cc(C(F)(F)F)ccc1N1CCOCC1)CS2 (stereo not drawn)	?	?	8.9µM	-	-	-
Cc1ccc(-c2c(CN3CCN(c4cccc(C)c4C)CC3)csc2C)cc1	.	.	.	.	.	-
O=c1cc2oc3cc(O)c(O)cc3c(-c3ccccc3[N+](=O)[O-])c-2cc1O	-	?	?	1.1µM	0.71µM	-
Fc1cccc(Cl)c1/C=N/Nc1ccccn1	-	-	?	-[11.4 µM]	-	?
O=C(O)c1ccc(CNCc2ccc(Cl)cc2)s1	.	.	.	.	.	-
COCCn1c(-c2ccccc2)nc2oc3cc(OC)ccc3c(=O)c2c1=O	?	?	-	-	-	-
O=C(c1cn(-c2ccccc2)nc1-c1ccccc1)N1CCN(c2ccccn2)CC1	-	?	10µM	-	-	-
Cc1sc2ncn(CC(=O)N3CCN(c4ccccc4)CC3)c(=O)c2c1S(=O)(=O)N1CCN(c2ncccn2)CC1	.	.	.	.	.	-
CN(CC(=O)Nc1ccc(Cl)c(C(F)(F)F)c1)C(=O)c1ccc(S(=O)(=O)N2CCOCC2)cc1	.	.	-	.	-	.
Cc1nc2c3ccccc3nc(NNC(=O)CCC(=O)O)n2n1	.	.	.	.	.	-
CCc1ccc(NC(=O)CSc2c(C)cnc3c2c(=O)n(C)c(=O)n3C)cc1	.	.	.	.	.	-
COc1ccc(C)cc1NC(=O)Nn1cnnc1	.	-	-	-	-	?
SMILES	Pf growth 96h	Pf growth 48h	HCV inh	AmpC inh no detg	AMA1-RON2 inh	AmpC inh detg
CCOc1ccc(-c2cc(C(=O)NCCCN3CCN(CC)CC3)c3ccccc3n2)cc1	?	?	8.9µM	-	-	-
COc1cc(CNCC(C)C)c(Br)cc1OCC(=O)NCc1ccccc1	?	-	?	-	-	-
COc1ccc(/C=C/c2nc(C#N)c(NCCc3ccccc3)o2)cc1OC	.	.	.	.	.	-
Cc1ccc(N2CCN(c3nc4ccccc4n4nnnc34)CC2)c(C)c1	.	.	.	.	.	-
O=S(=O)(NCC(c1ccc2c(c1)OCO2)N1CCN(c2ccccc2)CC1)c1ccccc1 (stereo not drawn)	?	7.4µM	-	-	?	?
CCOc1ccc(-c2cc(C(=O)NCCc3ccc(C)cc3)c3ccccc3n2)cc1	.	.	.	.	.	-
O=C(NCc1ccc2c(c1)OCO2)C(=O)NCC1OCCN1S(=O)(=O)c1ccc(Br)cc1 (stereo not drawn)	?	?	10µM	-	-	-
O=C(NC1CCCCCC1)C1CCN(S(=O)(=O)c2c(Cl)cccc2Cl)CC1	-	?	-	-	-	-
C/C(=N\N=C(N)N)c1ccc(C)c(C)c1	12µM	9.3µM	-	-	-	-
CCCCOc1ccc(/C=C/C(=O)NC2=Nc3ccccc3NC(C)=C2C(=O)OCC)cc1OC	10µM	?	?	-	-	-
Cc1ccc(C)c(N2CCN(C(=O)CCCOc3cc(=O)n(C)c4ccccc34)CC2)c1	.	?	10µM	-	-	-
O=C(C1COc2ccccc2O1)N1CCN(c2nc3c(F)cccc3s2)CC1 (stereo not drawn)	.	.	.	.	.	-
CCN1CCN(Cc2ccc(NC(=O)c3cc(NC(=O)c4cc5cccc(OC)c5o4)cc(OC)c3)cc2C(F)(F)F)CC1	0.294µM	0.828µM	-	-	-	-
COc1ccc2nc(-c3ccccc3)[nH]c2c1	11.7µM	-	-	-	-	?
CCCCCn1ccc(=N)cc1	1.47µM	4.15µM	6.31µM	-	-	-
CCOC(=O)[C@H]1[C@H]2COc3ccccc3[C@@H]2N2C(=O)c3cc(C)ccc3NC(=O)[C@@]12C	13µM	?	-	-	-	-
CN(CC(=O)NC(=O)NC1CCCCC1)CC(=O)Nc1ccc(Cl)cc1	4.15µM	?	-	-	-	-
CN(C)c1cc(O)c(C(=S)Nc2ccccc2)c(N(C)C)c1	-	?	11µM	-	-	-
CNC(=O)/C(C#N)=C/c1c(N(Cc2ccccc2)Cc2ccccc2)nc2c(C)cccn2c1=O	2.9µM	13µM	13µM	-	-[2.32 µM]	-
CCCc1nc2oc3cc(OC)ccc3c(=O)c2c(=O)n1Cc1ccco1	-	9.3µM	-	-	-	-
CCOC(=O)c1c(NC(=O)c2cc3nc(-c4ccc(OC)cc4)cc(C(F)(F)F)n3n2)sc2c1CCC(C)C2 (stereo not drawn)	.	.	.	.	.	-
COc1cc(NC(=O)c2ccccc2Cl)c2ncccc2c1	?	-	10µM	-	-	-
CCOC(=O)N1CCN(C(=O)/C(=C/c2ccc(OC)cc2)NC(=O)c2ccccc2)CC1	?	-	-	-	-	-
Cc1nc(CS(=O)(=O)c2ccc(Cl)cc2)cc(Sc2ccccc2Cl)n1	?	?	-	3.5µM	-	-
